# Results: article PMC7862700, “An all-to-all approach to the identification of sequence-specific readers for epigenetic DNA modifications on cytosine”
# Legend:
# Assay in all cases: DAPPL (digital affinity profiling via proximity ligation, sequencing); 10 mM Tris-HCl pH 7.5, 50 mM NaCl, 1 mM DTT, 4% glycerol, room temperature, 30 min; GST-TFs on glutathione beads, 16-mer random dsDNA library, 0.1% formaldehyde crosslink after washing; high values mean tight binding
# FEV = molecular target: T1, FEV (Homo sapiens, UniProt Q99581 1-238); conditions: protein: recombinant; tags: N-terminal GST; dsDNA, one strand shown
# T1 sequence: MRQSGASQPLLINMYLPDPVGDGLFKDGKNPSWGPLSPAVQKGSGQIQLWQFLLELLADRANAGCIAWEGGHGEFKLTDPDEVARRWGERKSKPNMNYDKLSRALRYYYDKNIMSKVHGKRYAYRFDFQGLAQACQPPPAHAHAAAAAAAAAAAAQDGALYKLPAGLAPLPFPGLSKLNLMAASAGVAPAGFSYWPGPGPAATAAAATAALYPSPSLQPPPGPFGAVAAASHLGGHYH
# Summary of the method: (§1)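 The binding signal reported is, for every hexamer, its read frequency for a factor over its read frequency for the tag-only sample. Reads came from pools of yeast-expressed, GST-fused human transcription factors on glutathione beads, barcoded with DNA and mixed with that sample, which were incubated with 200 nmole of a random double-stranded 16-mer DNA library in Tris/NaCl/DTT/glycerol buffer at room temperature for 30 min. After washing, the pools were crosslinked with 0.1% formaldehyde, proximity-ligated with BsaI/T4 ligase for 1 h at 37 °C, PCR-amplified and sequenced on an Illumina NextSeq500.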
# ETV5 = ETV5 (Homo sapiens, UniProt P41161 1-510); conditions: protein: recombinant; tags: N-terminal GST; dsDNA, one strand shown
# Summary of the method: as §1
# HSF1 = HSF1 (Homo sapiens, UniProt Q00613 1-529); conditions: protein: recombinant; tags: N-terminal GST; chain copies: 3; dsDNA, one strand shown
# Summary of the method: as §1
# SPIC = molecular target: T2, SPIC (Homo sapiens, UniProt Q8N5J4 1-248); conditions: protein: recombinant; tags: N-terminal GST; dsDNA, one strand shown
# T2 sequence: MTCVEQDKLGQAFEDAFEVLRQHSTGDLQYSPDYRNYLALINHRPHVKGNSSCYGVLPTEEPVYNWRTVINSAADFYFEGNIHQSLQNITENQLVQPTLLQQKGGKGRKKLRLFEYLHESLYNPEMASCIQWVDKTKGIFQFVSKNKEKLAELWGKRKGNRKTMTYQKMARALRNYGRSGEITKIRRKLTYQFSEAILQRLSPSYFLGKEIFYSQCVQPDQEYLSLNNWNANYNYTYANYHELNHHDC
# Summary of the method: as §1
# ELF4 = ELF4 (Homo sapiens, UniProt Q99607 1-663); conditions: protein: recombinant; tags: N-terminal GST; dsDNA, one strand shown
# Summary of the method: as §1
# ELK4 = molecular target: T3, ELK4 (Homo sapiens, UniProt P28324-2 1-405); conditions: protein: recombinant; tags: N-terminal GST; dsDNA, one strand shown
# T3 sequence: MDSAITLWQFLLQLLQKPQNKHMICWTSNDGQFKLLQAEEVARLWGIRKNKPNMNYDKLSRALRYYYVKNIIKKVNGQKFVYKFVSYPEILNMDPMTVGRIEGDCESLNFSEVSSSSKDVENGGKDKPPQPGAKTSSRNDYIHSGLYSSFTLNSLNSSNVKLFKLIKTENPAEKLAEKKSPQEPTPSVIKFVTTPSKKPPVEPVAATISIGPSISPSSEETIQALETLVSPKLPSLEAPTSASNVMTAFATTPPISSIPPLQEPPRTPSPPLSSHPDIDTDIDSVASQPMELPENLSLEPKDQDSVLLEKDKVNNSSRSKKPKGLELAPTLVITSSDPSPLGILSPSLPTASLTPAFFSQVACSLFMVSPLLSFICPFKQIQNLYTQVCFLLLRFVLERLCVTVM
# Summary of the method: as §1
# ETV2 = molecular target: T4, ETV2 (Homo sapiens, UniProt O00321 1-342); conditions: protein: recombinant; tags: N-terminal GST; dsDNA, one strand shown
# T4 sequence: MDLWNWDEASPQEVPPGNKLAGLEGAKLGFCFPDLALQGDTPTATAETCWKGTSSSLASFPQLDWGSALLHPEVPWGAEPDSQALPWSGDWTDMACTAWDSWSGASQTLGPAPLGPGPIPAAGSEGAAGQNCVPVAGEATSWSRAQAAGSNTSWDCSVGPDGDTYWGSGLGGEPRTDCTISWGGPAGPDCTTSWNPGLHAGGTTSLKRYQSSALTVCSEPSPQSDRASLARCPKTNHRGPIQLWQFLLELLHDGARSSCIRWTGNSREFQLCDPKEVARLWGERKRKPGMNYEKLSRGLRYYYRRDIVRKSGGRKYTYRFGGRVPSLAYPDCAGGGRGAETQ
# Summary of the method: as §1
# ELF3 = molecular target: T5, ELF3 (Homo sapiens, UniProt P78545 1-371); conditions: protein: recombinant; tags: N-terminal GST; dsDNA, one strand shown
# T5 sequence: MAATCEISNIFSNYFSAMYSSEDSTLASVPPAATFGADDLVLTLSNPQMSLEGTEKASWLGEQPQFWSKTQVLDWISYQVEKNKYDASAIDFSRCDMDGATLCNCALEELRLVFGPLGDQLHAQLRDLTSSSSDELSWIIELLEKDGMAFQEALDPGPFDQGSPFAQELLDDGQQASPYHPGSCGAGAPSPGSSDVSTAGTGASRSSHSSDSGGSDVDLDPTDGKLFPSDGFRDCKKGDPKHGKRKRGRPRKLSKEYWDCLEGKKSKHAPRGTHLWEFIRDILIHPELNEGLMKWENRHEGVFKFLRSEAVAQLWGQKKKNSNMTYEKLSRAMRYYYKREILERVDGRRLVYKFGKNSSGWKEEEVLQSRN
# Summary of the method: as §1
# ETV1 = ETV1 (Homo sapiens, UniProt P50549 1-477); conditions: protein: recombinant; tags: N-terminal GST; dsDNA, one strand shown
# Summary of the method: as §1
# ERF = molecular target: T6, ERF (Homo sapiens, UniProt P50548 1-548); conditions: protein: recombinant; tags: N-terminal GST; dsDNA, one strand shown
# T6 sequence: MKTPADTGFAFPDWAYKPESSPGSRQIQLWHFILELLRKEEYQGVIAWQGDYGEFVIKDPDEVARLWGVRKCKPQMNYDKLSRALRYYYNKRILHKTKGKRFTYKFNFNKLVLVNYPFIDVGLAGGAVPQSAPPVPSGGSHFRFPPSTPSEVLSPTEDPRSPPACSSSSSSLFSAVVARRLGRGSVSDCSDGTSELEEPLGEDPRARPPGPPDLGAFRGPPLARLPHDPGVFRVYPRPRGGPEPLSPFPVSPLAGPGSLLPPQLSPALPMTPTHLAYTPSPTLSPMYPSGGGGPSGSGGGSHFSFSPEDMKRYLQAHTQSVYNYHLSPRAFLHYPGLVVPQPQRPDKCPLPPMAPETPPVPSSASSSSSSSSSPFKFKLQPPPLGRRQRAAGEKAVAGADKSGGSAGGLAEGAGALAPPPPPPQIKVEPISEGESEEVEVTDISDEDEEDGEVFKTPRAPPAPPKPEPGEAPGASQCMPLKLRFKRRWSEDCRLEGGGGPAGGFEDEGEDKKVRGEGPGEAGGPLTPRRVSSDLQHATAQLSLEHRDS
# Summary of the method: as §1
# ETV3L = molecular target: T7, ETV3L (Homo sapiens, UniProt Q6ZN32 1-361); conditions: protein: recombinant; tags: N-terminal GST; dsDNA, one strand shown
# T7 sequence: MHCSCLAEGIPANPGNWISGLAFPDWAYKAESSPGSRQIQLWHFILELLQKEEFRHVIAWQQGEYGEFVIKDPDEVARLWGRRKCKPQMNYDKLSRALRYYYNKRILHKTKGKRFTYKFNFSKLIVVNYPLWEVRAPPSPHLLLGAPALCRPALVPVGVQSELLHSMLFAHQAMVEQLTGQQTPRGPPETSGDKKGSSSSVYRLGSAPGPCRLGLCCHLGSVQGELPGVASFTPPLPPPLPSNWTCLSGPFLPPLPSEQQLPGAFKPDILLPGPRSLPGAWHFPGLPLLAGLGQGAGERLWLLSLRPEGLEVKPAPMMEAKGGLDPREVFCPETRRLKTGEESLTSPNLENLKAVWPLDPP
# Summary of the method: as §1
# ETS2 = molecular target: T8, ETS2 (Homo sapiens, UniProt P15036 1-469); conditions: protein: recombinant; tags: N-terminal GST; dsDNA, one strand shown
# T8 sequence: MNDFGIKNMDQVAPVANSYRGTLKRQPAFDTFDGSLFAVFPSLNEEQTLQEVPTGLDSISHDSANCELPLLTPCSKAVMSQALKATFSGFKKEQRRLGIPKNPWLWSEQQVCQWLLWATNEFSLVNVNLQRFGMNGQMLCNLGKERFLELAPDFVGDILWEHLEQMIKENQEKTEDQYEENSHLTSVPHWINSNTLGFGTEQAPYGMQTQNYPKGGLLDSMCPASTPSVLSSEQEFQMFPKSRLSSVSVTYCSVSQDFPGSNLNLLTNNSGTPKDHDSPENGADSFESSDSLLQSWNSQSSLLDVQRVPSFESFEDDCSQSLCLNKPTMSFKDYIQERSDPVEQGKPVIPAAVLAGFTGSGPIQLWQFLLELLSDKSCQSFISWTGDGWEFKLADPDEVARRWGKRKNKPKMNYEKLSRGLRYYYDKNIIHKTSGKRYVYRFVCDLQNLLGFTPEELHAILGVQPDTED
# Summary of the method: as §1
# SPDEF = molecular target: T9, SPDEF (Homo sapiens, UniProt O95238 1-335); conditions: protein: recombinant; tags: N-terminal GST; dsDNA, one strand shown
# T9 sequence: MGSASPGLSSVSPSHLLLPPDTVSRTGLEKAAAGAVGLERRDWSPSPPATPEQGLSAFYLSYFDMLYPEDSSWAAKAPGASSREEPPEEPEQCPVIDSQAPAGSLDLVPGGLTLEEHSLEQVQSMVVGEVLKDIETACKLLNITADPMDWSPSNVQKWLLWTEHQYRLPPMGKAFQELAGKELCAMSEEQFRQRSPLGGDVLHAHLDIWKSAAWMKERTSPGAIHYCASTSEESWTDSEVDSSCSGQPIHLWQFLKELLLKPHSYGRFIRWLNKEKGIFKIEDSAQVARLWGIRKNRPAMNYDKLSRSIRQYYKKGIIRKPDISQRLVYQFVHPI
# Summary of the method: as §1
# ETV7 = molecular target: T10, ETV7 (Homo sapiens, UniProt Q9Y603 1-341); conditions: protein: recombinant; tags: N-terminal GST; dsDNA, one strand shown
# T10 sequence: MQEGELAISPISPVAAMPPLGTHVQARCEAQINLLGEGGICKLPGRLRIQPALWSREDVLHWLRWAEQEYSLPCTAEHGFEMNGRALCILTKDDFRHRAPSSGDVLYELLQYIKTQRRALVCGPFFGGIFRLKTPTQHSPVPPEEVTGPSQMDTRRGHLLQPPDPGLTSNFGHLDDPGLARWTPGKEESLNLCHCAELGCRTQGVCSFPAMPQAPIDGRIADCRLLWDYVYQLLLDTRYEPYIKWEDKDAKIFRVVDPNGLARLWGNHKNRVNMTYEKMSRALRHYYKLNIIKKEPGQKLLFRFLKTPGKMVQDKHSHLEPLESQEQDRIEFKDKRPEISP
# Summary of the method: as §1
# ELF5 = molecular target: T11, ELF5 (Homo sapiens, UniProt Q9UKW6-2 1-255); conditions: protein: recombinant; tags: N-terminal GST; dsDNA, one strand shown
# T11 sequence: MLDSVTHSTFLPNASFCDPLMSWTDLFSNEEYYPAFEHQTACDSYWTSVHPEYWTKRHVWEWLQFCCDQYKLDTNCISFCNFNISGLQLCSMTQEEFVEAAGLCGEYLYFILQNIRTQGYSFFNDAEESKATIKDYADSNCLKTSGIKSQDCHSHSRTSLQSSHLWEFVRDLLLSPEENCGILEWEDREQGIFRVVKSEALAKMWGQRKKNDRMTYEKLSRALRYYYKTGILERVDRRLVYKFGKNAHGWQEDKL
# Summary of the method: as §1
# ETV3 = molecular target: T12, ETV3 (Homo sapiens, UniProt P41162-2 1-143); conditions: protein: recombinant; tags: N-terminal GST; dsDNA, one strand shown
# T12 sequence: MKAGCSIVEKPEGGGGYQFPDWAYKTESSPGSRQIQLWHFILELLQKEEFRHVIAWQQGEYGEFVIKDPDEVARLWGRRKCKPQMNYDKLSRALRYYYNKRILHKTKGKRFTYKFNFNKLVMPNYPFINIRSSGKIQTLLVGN
# Summary of the method: as §1
# ETV6 = ETV6 (Homo sapiens, UniProt P41212 1-452); conditions: protein: recombinant; tags: N-terminal GST; dsDNA, one strand shown
# Summary of the method: as §1
# HSF1, sequence (Q00613 whole entry): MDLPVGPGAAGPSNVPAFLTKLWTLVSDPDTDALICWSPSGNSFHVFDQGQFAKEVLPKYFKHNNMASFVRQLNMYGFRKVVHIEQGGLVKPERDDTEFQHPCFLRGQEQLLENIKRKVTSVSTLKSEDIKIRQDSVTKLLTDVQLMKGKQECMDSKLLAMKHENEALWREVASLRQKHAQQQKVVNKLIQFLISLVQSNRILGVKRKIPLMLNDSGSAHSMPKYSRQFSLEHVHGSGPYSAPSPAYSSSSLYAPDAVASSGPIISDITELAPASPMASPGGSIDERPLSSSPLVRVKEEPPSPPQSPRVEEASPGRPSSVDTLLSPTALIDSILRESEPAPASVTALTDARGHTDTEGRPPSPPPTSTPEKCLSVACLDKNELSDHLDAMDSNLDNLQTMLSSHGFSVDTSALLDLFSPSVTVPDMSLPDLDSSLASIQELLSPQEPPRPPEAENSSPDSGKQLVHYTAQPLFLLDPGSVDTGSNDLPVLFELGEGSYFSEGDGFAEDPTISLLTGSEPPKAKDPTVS
# ELF4, sequence (Q99607 whole entry): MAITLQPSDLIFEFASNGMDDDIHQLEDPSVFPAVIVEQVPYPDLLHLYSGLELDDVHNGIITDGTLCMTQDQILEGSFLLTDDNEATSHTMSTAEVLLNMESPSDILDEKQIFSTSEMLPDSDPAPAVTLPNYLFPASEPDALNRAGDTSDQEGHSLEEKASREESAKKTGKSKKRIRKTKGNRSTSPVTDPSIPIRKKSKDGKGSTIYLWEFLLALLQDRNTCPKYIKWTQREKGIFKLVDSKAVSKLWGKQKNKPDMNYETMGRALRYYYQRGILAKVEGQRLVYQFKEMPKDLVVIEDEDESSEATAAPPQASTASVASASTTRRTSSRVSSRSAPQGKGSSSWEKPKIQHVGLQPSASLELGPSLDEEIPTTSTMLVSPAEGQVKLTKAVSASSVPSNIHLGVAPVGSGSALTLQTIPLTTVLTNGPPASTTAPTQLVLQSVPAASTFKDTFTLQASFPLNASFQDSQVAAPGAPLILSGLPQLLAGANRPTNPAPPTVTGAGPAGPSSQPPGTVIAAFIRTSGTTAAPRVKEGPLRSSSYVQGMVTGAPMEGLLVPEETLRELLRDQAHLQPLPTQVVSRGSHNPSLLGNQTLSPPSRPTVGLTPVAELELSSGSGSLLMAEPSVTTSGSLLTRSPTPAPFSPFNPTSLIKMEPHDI
# ETV5, sequence (P41161 whole entry): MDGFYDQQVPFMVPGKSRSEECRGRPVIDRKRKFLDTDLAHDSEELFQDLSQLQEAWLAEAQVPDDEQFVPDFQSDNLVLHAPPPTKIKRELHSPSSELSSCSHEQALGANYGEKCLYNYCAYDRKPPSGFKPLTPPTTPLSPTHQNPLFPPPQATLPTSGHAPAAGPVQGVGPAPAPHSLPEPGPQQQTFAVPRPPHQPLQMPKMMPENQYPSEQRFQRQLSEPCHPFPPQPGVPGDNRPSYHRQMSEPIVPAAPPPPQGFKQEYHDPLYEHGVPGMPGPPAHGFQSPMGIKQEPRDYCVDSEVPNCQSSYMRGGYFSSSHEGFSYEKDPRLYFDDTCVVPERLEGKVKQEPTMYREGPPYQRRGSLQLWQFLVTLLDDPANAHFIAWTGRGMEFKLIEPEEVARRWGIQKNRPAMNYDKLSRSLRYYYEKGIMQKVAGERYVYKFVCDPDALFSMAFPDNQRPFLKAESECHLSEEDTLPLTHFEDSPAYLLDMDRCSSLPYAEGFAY
# ETV6, sequence (P41212 whole entry): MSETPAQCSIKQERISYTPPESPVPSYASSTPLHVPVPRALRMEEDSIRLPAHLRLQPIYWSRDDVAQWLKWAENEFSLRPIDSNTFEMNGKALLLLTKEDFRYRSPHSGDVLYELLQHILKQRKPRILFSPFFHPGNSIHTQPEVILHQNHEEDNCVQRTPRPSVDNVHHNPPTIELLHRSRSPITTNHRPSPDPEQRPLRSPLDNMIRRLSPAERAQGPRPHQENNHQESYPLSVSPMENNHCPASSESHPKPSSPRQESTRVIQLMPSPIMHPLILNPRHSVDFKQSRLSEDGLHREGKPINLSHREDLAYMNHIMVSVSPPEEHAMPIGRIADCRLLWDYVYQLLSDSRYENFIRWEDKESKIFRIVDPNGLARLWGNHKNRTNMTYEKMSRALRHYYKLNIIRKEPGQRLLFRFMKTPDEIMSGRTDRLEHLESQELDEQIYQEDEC
# ETV1, sequence (P50549 whole entry): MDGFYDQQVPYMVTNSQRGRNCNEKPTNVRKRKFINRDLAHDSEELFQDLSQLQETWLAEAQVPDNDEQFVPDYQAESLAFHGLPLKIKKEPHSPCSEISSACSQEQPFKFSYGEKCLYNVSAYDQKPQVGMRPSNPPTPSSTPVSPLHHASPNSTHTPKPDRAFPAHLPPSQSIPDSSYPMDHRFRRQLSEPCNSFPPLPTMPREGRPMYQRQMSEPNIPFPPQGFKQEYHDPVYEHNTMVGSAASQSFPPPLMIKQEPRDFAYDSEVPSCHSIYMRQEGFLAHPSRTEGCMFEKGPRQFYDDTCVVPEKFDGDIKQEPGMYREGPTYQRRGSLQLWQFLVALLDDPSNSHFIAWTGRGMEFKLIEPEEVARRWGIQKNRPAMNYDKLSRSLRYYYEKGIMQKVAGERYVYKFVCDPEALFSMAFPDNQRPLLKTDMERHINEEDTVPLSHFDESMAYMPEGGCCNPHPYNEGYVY
sequence,measurement,setting,value
GTAACT,binding signal,FEV,"1.18 fold enrichment (6-mer frequency, TF over GST control)"
same,binding signal,ETV5,"1.21 fold enrichment (6-mer frequency, TF over GST control)"
same,binding signal,HSF1,"1.02 fold enrichment (6-mer frequency, TF over GST control)"
same,binding signal,SPIC,"1.37 fold enrichment (6-mer frequency, TF over GST control)"
same,binding signal,ELF4,"1.27 fold enrichment (6-mer frequency, TF over GST control)"
same,binding signal,ELK4,"1.26 fold enrichment (6-mer frequency, TF over GST control)"
same,binding signal,ETV2,"1.2 fold enrichment (6-mer frequency, TF over GST control)"
same,binding signal,ELF3,"1.16 fold enrichment (6-mer frequency, TF over GST control)"
same,binding signal,ETV1,"1.16 fold enrichment (6-mer frequency, TF over GST control)"
same,binding signal,ERF,"1.22 fold enrichment (6-mer frequency, TF over GST control)"
same,binding signal,ETV3L,"1.28 fold enrichment (6-mer frequency, TF over GST control)"
same,binding signal,ETS2,"1.25 fold enrichment (6-mer frequency, TF over GST control)"
same,binding signal,SPDEF,"1.2 fold enrichment (6-mer frequency, TF over GST control)"
same,binding signal,ETV7,"1.12 fold enrichment (6-mer frequency, TF over GST control)"
same,binding signal,ELF5,"1.24 fold enrichment (6-mer frequency, TF over GST control)"
same,binding signal,ETV3,"1.25 fold enrichment (6-mer frequency, TF over GST control)"
same,binding signal,ETV6,"1.25 fold enrichment (6-mer frequency, TF over GST control)"
